Data reported in PubChem BioAssay (NCATS).
Records with an inconclusive call do not appear. A call without a number means that no potency is given here. Calls of active or inactive are those of the source. Calls follow the shape of the dose curve; as a rule, active = well fitted inhibition curve with a large enough effect; inconclusive = small, poorly fitted or top-dose-only effect; inactive = flat fitted curve, though single readings scatter. Peptide text beside a SMILES is read from it.

system: TAB113; assay: qHTS profiling for inhibitors of Plasmodium falciparum proliferation (AID 504749); also: nearly all actives have a fitted effect of over 60% in size; details: P. falciparum in erythrocytes, SYBR Green DNA, 72 h; series mostly up to 12.8 µM
Procedure, shortened: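 SYBR Green fluorescence of parasite DNA, read after lysis and overnight dark incubation, measured growth over 72 h in erythrocyte culture at 0.3% parasitemia and 2.5% hematocrit. Data normalised to DMSO and 0.29 uM artemisinin, with plate-drift correction.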
Potency is read from the fitted curve at half-maximal effect.

| SMILES | Potency |
| --- | --- |
| CN(C)CCCOC1C(C(O)CO)OC2OC(C)(C)O[C@@H]21 (stereo not given in full) | inactive |
| CC(=O)OC1CCC2C3CCc4cc(O)ccc4C3CCC12C (stereo not given) | inactive |
| CC[C@@]12CCCN3CCc4c(n(c5ccccc45)[C@](O)(C(=O)OC)C1)C32 (stereo not given in full) | inactive |
| NC(C(=O)O)[C@@H]1CC(Cl)=NO1 (stereo not given in full) | 1 µM (active) |
| CN1CC(=O)N=C1N | inactive |
| OCC1OC([S-])[C@H](O)C(O)C1O.[Au+] (stereo not given in full) | inactive |
| CC(C)C1CCC(C(=O)NC(Cc2ccccc2)C(=O)O)CC1 (stereo not given) | inactive |
| CCC(CCC(C)C1CCC2C3CC=C4CC(O)CC[C@@]4(C)C3CC[C@@]12C)C(C)C (stereo not given in full) | inactive |
| C[C@]12CCC(=O)C=C1CCC1C2C(=O)C[C@]2(C)C1CC[C@]2(O)C(=O)CO (stereo not given in full) | inactive |
| OCC1O[C@H](OC2C(CO)O[C@@](O)(CO)C2O)C(O)C(O)C1O (stereo not given in full) | inactive |
| CC1(C)OC2CO[C@]3(COS(N)(=O)=O)OC(C)(C)OC3C2O1 (stereo not given in full) | inactive |
| CC1(C)OC2CC(=O)OC[C@@]23C1CC(=O)[C@]1(C)C3CC[C@@]2(C)C(c3ccoc3)OC(=O)C3O[C@@]321 (stereo not given in full) | inactive |
| CCOC(=O)C1=CC(OC(CC)CC)C(NC(C)=O)C(N)C1 (stereo not given) | inactive |
| COC1C=CO[C@@]2(C)Oc3c(C)c(O)c4c(O)c(c5c(nc6cc(C)ccn65)c4c3C2=O)NC(=O)/C(C)=C\C=CC(C)C(O)[C@@H](C)C(O)C(C)[C@@H](OC(C)=O)C1C (stereo not given in full) | 12.6 µM (active) |
| COC(=O)C(Cc1ccccc1)NC(=O)C(N)CC(=O)O (stereo not drawn) (H-Asp-Phe-OMe; configuration not given here) | inactive |
